Earlier results on 24 compounds are cited in PubChem BioAssay AID977611.

The campaign covered roughly 3,900 compounds. About 3,900 (100%) were called active. No cut-off is given here; in the data, nearly all actives have Kd up to about 4200 µM. So high a share suggests a set chosen from earlier hits. This is one part of the list. Starred links: 1 amine or outer side, 2 acyl side, 3 side chain; linkers in the order of their positions; H or OH if unused. Where a SMILES comes first, the peptide text is derived from it. Non-standard residues stand in square brackets, D forms with d. Square brackets hold non-standard residues; d marks the D form. Residues, ends and D or L forms follow the SMILES beside them. Bridges are numbered along the chain shown (N, C = ends). Peptide text beside a SMILES is read from it. [ ]: non-standard residue; d: D form. Thr(P(OH)3+) = C[C@@H](O[P+](O)(O)O)[C@H](N)C(=O)O; X1 = CNC(NC)NCCC[C@H](N[*:1])C(=O)[*:2]; Orn(CH(NH2)2) = NC(N)NCCC[C@H](N)C(=O)O; Lys(Me2) = CN(C)CCCC[C@H](N)C(=O)O; Lys(Me) = CNCCCC[C@H](N)C(=O)O; Abu = CC[C@H](N)C(=O)O

The nature of this data set: PubChem AID 977611. The following applies: PDB protein-ligand complexes, literature Kd.

In general, Kd refers to a measure of binding affinity in units of concentration. Turning to `Cn1cnc2nc(N)[nH]c(=O)c21`, the Kd (protein: rRNA N-glycosidase, PDB entry 4i47) is 0.12 µM (active).
`NCC(=O)NCC(=O)NCC(=O)N[C@@H](CO[P+](O)(O)O)C(=O)NCC(=O)NCC(=O)NCC(=O)O`: the Kd (protein: 14-3-3 protein, PDB entry 1a37) was 0.12 µM (active).
On to `OC[C@H]1O[C@@H](Sc2ccc3ccccc3c2)[C@H](O)[C@@H](O)[C@H]1O`, for which the dissociation constant Kd (protein: PA-I GALACTOPHILIC LECTIN, PDB entry 4a6s) was 6.3 µM (active).
Take `CC[C@H](C)[C@@H]1NC(=O)[C@H](CCCCN)NC(=O)[C@H](Cc2ccccc2)NC(=O)CNC(=O)[C@H](Cc2ccc(O)cc2)NC(=O)[C@H](CC(C)C)NC(=O)[C@H](CCCNC(N)N)NC(=O)[C@@H](NC(=O)CN)CSSC[C@@H](C(=O)NCC(=O)O)NC(=O)CNC(=O)[C@H](Cc2cnc[nH]2)NC1=O` (H-GC[Orn(CH(NH2)2)]LYGFKIHGCG-OH; disulfide 2-12): the Kd (protein: Casein kinase II subunit alpha, PDB entry 4ib5) was 0.56 µM (active).
Regarding `CC[C@H](C)[C@@H]1NC(=O)[C@H](Cc2cnc[nH]2)NC(=O)[C@H]([C@@H](C)CC)NC(=O)[C@H](CCCNC(N)N)NC(=O)[C@@H](N)CSSC[C@@H](C(=O)O)NC(=O)[C@H]([C@@H](C)O)NC(=O)[C@H](Cc2ccc(O)cc2)NC(=O)[C@H](Cc2ccccc2)NC(=O)[C@H](C)NC(=O)[C@H](CCCNC(N)N)NC(=O)CNC(=O)[C@@H]2CCCN2C(=O)CNC1=O`, the Kd (protein: Fab mAb 447-52D Light Chain, PDB entry 4m1d) is 0.023 µM (active).
Take `COc1cc2c(Nc3ccc(NC(=O)c4ccccc4)cc3)ncnc2cc1O`: the equilibrium dissociation constant (Kd) (protein: Bifunctional protein GlmU, PDB entry 4e1k) is 0.5 µM (active).
Consider `NC(N)NC[C@H]1Cc2ccccc2[C@@H]1NC(=O)C(=O)Nc1ccc(Cl)c(F)c1`, for which the Kd (protein: HIV-1 glycoprotein, PDB entry 4i54) is 0.11 µM (active).
Take `NCCCCCC(=O)N[C@H]1Cc2ccccc2[C@@H]1Cc1ccc2c(c1C(=O)O)OCO2`: the Kd is, setting by setting: (protein: INTEGRASE, PDB entry 4cgi) 752 µM (active); (protein: INTEGRASE, PDB entry 4cgj) 1460 µM (active).
Take `O[P+](O)(O)O[P+](O)(O)O[P+](O)(O)O`: the dissociation constant Kd is 12.5 µM (active) (protein: DNA primase small subunit, PDB entry 4lil) and 100 µM (active) (protein: Thiamine-triphosphatase, PDB entry 3tvl).
Take `C[C@@H](O)[C@H](NC(=O)[C@@H]1CCCN1C(=O)[C@H](CO[P+](O)(O)O)NC(=O)[C@@H](N)Cc1ccc(O)cc1)C(=O)N[C@@H](CO[P+](O)(O)O)C(=O)N1CCC[C@H]1C(=O)N[C@@H](CO)C(=O)N[C@@H](Cc1ccc(O)cc1)C(=O)N[C@H](C=O)CO[P+](O)(O)O`: the Kd (protein: CTD INTERACTING DOMAIN of RNA processing factor SCAF8, PDB entry 3d9k) is 19 µM (active).
For `C[C@@H](O)[C@H](NC(=O)[C@@H]1CCCN1C(=O)[C@H](CO[P+](O)(O)O)NC(=O)[C@@H](N)Cc1ccc(O)cc1)C(=O)N[C@@H](CO)C(=O)N1CCC[C@H]1C(=O)N[C@@H](CO)C(=O)N[C@@H](Cc1ccc(O)cc1)C(=O)N[C@@H](CO[P+](O)(O)O)C(=O)N1CCC[C@H]1C=O`, for the setting “protein: CTD INTERACTING DOMAIN of RNA processing factor SCAF8, PDB entry 3d9l”, the Kd was 68 µM (active).
On to `CNc1nc(C)c(-c2nc(Nc3cccc(C(=O)N4CCOCC4)c3)ncc2C#N)s1`, for which the Kd (protein: CYCLIN-DEPENDENT KINASE 2, PDB entry 4bcq) is 0.147 µM (active).
In the case of `C[C@H](N)C(=O)N[C@@H](CCCNC(N)N)C(=O)N[C@H](C(=O)N[C@@H](CCCCN)C(=O)N[C@@H](CCC(N)=O)C(=O)N[C@H](C(=O)N[C@@H](C)C(=O)N[C@@H](CCCNC(N)N)C(=O)N[C@@H](CCCCN)C(=O)O)[C@@H](C)O)[C@@H](C)O`, under “protein: Histone-lysine N-methyltransferase NSD3, PDB entry 4gnf”, the Kd is 450 µM (active).
As to `C[C@H](N)C(=O)N[C@@H](CCCNC(N)N)C(=O)N[C@H](C(=O)N[C@@H](CCCCN)C(=O)N[C@@H](CCC(N)=O)C(=O)N[C@H](C(=O)N[C@@H](C)C(=O)N[C@@H](CCCNC(N)N)C(=O)N[C@@H](CCCCN)C(=O)N[C@@H](CO)C(=O)O)[C@@H](C)O)[C@@H](C)O`, the dissociation constant (Kd) (protein: BHC80 PHD domain, PDB entry 2puy) is 30 µM (active).
On to `C[C@H](N)C(=O)N[C@@H](CCCNC(N)N)C(=O)N[C@H](C(=O)N[C@@H](CCCCN)C(=O)N[C@@H](CCC(N)=O)C(=O)N[C@H](C(=O)O)[C@@H](C)O)[C@@H](C)O` (H-A[Orn(CH(NH2)2)]TKQT-OH), for which the dissociation constant Kd (protein: Histone-lysine N-methyltransferase NSD3, PDB entry 4gne) was 3400 µM (active).
Take `C[C@H](N)C(=O)N[C@@H](CCCNC(N)N)C(=O)N[C@H](C(=O)N[C@@H](CCCCN(C)C)C(=O)N[C@@H](CCC(N)=O)C(=O)N[C@H](C(=O)O)[C@@H](C)O)[C@@H](C)O` (H-A[Orn(CH(NH2)2)]T[Lys(Me2)]QT-OH): the Kd is, setting by setting: (protein: WD-repeat protein 5(WDR523), PDB entry 2o9k) 77 µM (active); (protein: bromodomain PHD finger transcription factor, PDB entry 2fsa) 5 µM (active).
As for `CNCCCC[C@H](NC(=O)[C@@H](NC(=O)[C@H](CCCNC(N)N)NC(=O)[C@H](C)N)[C@@H](C)O)C(=O)N[C@@H](CCC(N)=O)C(=O)N[C@H](C(=O)O)[C@@H](C)O` (H-A[Orn(CH(NH2)2)]T[Lys(Me)]QT-OH), the Kd (protein: human Chromodomain-helicase-DNA-binding protein 1(CHD1), PDB entry 2b2v) is 17 µM (active).
As for `C[C@H](N)C(=O)N[C@@H](CCCNC(N)N)C(=O)N[C@H](C(=O)N[C@@H](CCCCN)C(=O)N[C@@H](CCC(N)=O)C(=O)O)[C@@H](C)O[P+](O)(O)O`, the dissociation constant Kd (protein: human Survivin, PDB entry 3uig) is 4.8 µM (active).
Turning to `C[C@H](N)C(=O)N[C@@H](CCCNC(N)N(C)C)C(=O)N[C@H](C(=O)N[C@@H](CCCCN(C)C)C(=O)N[C@@H](CCC(N)=O)C(=O)N[C@H](C(=O)N[C@@H](C)C(=O)O)[C@@H](C)O)[C@@H](C)O` (stereo partly drawn) (H-A[X1]T[Lys(Me2)]QTA-OH), under “protein: hPHD-HD1 complex, PDB entry 2vpg”, the Kd was 2.1 µM (active).
`C[C@H](N)C(=O)N[C@@H](CCCNC(N)N)C(=O)N[C@H](C(=O)N[C@@H](CCCCN)C(=O)N[C@@H](CCC(N)=O)C(N)=O)[C@@H](C)O`: the Kd (protein: WD-repeat protein 5(WDR5), PDB entry 2co0) was 3.3 µM (active).
As for `C[C@H](N)C(=O)N[C@@H](CCCNC(N)N)C(=O)N[C@H](C(=O)N[C@@H](CCCCN)C(=O)N[C@@H](CCC(N)=O)C(=O)NCC(=O)O)[C@@H](C)O` (H-A[Orn(CH(NH2)2)]TKQG-OH), for the setting “protein: WD-repeat protein 5(WDR523), PDB entry 2h9m”, the Kd is 35 µM (active).
As for `CNC(NC)NCCC[C@H](NC(=O)[C@H](C)N)C(=O)N[C@H](C(=O)N[C@@H](CCCCN)C(=O)N[C@@H](CCC(N)=O)C(=O)N[C@H](C(N)=O)[C@@H](C)O)[C@@H](C)O` (H-A[X1]TKQT-NH2), for the setting “protein: WD REPEAT-CONTAINING PROTEIN 5, WDR5, PDB entry 4a7j”, the dissociation constant (Kd) was 0.1 µM (active).
Consider `CC[C@H](NC(=O)[C@@H](NC(=O)[C@H](CCCNC(N)N)NC(=O)[C@H](C)N)[C@@H](C)O)C(=O)N[C@@H](CCC(N)=O)C(=O)O` (H-A[Orn(CH(NH2)2)]T[Abu]Q-OH), for which the dissociation constant Kd was 4.5 µM (active) (protein: WD-repeat protein 5(WDR5), PDB entry 2h13) and 115 µM (active) (protein: WD-repeat protein 5(WDR523), PDB entry 2h9n).
In the case of `C[C@H](N)C(=O)N[C@@H](CCCNC(N)N)C(=O)N[C@H](C(=O)N[C@@H](CCCCN)C(=O)N[C@@H](C)C(=O)N[C@@H](C)C(=O)O)[C@@H](C)O[P+](O)(O)O` (H-A[Orn(CH(NH2)2)][Thr(P(OH)3+)]KAA-OH), the dissociation constant (Kd) (protein: Baculoviral IAP repeat-containing protein 5, human Survivin, PDB entry 3ued) was 29.6 µM (active).
